The results in this text go back to ChEMBL document CHEMBL1961873, “Compounds: GSK PKIS; Assays: Nanosyn kinase panel” (2012).

SMILES strings stand for the structures.

In assay [1] the target is Serine/threonine-protein kinase pim-2 (Homo sapiens) (UniProt Q9P1W9). As to conditions: at 1 µM.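 Also: each value is a mean of the inhibition measurements against the kinase.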
Assay [2] concerns the target Serine/threonine-protein kinase pim-3 (Homo sapiens) (UniProt Q86V86). Conditions: at 0.1 µM.
The target is the same in assay [3]. Conditions: at 1 µM.
Assay [4] deals with T1, MAP kinase-activated protein kinase 5 (Homo sapiens) (UniProt Q8IW41).
T1 sequence (whole entry): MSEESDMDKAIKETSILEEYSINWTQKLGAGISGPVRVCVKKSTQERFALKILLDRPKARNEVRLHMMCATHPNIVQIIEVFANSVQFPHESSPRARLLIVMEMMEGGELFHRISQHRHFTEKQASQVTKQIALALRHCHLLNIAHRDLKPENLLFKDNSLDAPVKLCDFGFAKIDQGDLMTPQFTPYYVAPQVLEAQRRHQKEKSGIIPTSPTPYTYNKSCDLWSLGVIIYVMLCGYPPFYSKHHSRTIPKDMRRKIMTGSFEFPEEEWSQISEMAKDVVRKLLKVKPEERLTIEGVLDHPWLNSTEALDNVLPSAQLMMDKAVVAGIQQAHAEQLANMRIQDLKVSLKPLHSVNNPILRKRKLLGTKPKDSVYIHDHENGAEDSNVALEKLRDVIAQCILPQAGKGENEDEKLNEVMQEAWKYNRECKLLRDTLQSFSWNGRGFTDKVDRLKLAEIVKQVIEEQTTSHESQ
As to conditions: at 0.1 µM.

Assay [5] deals with T1, MAP kinase-activated protein kinase 5 (Homo sapiens). As to conditions: at 1 µM.
In assay [6] the target is Serine/threonine-protein kinase SIK1 (Homo sapiens) (UniProt P57059). Conditions: at 0.1 µM.
Serine/threonine-protein kinase SIK1 (Homo sapiens), sequence (P57059 whole entry): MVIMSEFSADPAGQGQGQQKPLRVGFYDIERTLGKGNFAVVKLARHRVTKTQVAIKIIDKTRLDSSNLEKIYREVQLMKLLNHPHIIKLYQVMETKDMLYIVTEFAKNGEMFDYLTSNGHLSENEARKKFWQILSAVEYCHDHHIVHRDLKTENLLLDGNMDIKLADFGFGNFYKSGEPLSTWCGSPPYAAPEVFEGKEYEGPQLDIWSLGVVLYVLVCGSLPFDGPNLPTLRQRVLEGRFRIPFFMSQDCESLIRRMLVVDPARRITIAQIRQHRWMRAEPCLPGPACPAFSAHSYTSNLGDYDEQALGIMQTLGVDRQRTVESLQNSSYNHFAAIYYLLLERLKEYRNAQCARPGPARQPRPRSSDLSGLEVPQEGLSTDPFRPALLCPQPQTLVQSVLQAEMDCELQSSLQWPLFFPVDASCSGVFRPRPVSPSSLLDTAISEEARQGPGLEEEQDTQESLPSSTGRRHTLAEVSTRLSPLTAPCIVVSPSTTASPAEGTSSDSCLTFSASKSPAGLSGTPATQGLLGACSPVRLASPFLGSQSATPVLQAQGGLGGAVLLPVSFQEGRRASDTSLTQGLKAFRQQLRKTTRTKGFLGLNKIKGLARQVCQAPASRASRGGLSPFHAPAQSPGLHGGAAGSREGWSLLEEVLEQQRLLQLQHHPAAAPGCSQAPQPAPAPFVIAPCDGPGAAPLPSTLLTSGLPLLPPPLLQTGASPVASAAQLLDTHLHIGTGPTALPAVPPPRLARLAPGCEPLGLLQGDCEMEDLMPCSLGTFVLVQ
For assay [7] the target is unchanged. As to conditions: at 1 µM.
Assay [8] concerns the target Serine/threonine-protein kinase SIK2 (Homo sapiens) (UniProt Q9H0K1). Conditions: at 0.1 µM.
Assay [9] shares this target. As to conditions: at 1 µM.
In assay [10] the target is T2, Serine/threonine-protein kinase TBK1 (Homo sapiens) (UniProt Q9UHD2).
T2 sequence (whole entry): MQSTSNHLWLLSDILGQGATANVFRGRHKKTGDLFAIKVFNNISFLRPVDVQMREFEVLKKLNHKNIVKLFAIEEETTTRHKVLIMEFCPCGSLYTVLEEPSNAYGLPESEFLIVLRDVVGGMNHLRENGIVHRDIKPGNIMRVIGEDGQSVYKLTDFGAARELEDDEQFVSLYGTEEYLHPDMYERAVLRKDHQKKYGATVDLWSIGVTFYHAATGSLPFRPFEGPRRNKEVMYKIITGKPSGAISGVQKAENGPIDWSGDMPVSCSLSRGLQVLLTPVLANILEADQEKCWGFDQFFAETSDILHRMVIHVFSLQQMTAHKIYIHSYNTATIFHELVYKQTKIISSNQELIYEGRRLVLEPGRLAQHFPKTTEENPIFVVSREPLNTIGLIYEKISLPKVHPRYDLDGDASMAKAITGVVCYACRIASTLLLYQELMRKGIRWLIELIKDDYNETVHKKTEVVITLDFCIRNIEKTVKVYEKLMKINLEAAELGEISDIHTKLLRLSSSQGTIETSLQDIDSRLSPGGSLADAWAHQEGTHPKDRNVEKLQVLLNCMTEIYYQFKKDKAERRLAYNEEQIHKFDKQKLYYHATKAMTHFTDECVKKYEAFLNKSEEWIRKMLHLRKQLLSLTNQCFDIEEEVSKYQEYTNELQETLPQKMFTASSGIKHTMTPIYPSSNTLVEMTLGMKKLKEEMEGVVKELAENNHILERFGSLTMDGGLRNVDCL
As to conditions: at 0.1 µM.

Assay [11] deals with T2, Serine/threonine-protein kinase TBK1 (Homo sapiens). Conditions: at 1 µM.
The target in assay [12] is T3, Testis-specific serine/threonine-protein kinase 1 (Homo sapiens) (UniProt Q9BXA7).
T3 sequence (whole entry): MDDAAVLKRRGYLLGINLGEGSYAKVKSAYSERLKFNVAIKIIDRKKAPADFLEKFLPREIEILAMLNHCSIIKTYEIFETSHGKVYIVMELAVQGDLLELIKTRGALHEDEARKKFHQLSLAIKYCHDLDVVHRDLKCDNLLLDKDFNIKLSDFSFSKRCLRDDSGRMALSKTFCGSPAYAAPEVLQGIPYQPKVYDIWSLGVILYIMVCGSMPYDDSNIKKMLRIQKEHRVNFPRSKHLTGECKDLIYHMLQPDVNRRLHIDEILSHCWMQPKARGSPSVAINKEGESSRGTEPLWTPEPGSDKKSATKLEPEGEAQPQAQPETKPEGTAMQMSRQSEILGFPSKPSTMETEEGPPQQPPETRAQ
Conditions: at 0.1 µM.

In assay [13] the target is T3, Testis-specific serine/threonine-protein kinase 1 (Homo sapiens). As to conditions: at 1 µM.
Assay [14] addresses T4, Testis-specific serine/threonine-protein kinase 2 (Homo sapiens) (UniProt Q96PF2).
T4 sequence (whole entry): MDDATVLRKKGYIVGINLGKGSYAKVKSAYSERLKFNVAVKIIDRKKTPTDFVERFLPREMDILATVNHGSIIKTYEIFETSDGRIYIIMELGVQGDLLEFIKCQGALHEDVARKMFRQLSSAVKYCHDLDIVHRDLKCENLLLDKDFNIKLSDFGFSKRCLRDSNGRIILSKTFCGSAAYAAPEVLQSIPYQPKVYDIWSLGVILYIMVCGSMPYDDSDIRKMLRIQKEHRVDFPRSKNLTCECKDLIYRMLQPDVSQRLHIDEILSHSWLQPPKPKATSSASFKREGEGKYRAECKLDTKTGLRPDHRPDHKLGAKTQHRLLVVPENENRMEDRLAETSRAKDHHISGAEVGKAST
Conditions: at 0.1 µM.

Assay [15] deals with T4, Testis-specific serine/threonine-protein kinase 2 (Homo sapiens). Conditions: at 1 µM.
For assay [16], the target named is Casein kinase I isoform alpha (Homo sapiens) (UniProt P48729). Conditions: at 0.1 µM.
Casein kinase I isoform alpha (Homo sapiens), sequence (P48729 2-337 limits assumed): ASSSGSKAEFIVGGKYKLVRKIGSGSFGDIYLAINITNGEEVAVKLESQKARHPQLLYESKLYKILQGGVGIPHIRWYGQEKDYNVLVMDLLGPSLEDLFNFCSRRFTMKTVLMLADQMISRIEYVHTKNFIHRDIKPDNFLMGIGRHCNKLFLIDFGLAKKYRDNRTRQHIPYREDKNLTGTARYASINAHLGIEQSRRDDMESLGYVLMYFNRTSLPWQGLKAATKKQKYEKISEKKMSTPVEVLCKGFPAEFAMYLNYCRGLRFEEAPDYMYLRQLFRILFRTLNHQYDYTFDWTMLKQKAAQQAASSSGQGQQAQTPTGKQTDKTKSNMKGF
Assay [17] has the same target. As to conditions: at 1 µM.
The target of assay [18] is Casein kinase I isoform gamma-1 (Homo sapiens) (UniProt Q9HCP0). As to conditions: at 0.1 µM.
Casein kinase I isoform gamma-1 (Homo sapiens), sequence (Q9HCP0 whole entry, looked up, canonical isoform): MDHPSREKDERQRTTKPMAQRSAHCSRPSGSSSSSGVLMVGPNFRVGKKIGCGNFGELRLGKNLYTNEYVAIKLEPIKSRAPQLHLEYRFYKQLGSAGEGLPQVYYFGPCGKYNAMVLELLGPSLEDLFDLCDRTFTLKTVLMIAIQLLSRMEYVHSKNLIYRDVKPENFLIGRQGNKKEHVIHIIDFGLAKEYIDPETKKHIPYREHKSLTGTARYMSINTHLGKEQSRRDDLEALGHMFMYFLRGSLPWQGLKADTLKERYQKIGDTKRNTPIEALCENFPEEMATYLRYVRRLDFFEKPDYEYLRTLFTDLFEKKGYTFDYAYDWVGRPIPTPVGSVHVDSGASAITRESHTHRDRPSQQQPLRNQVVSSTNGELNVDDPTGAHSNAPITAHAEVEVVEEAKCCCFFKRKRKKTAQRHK
The target is the same in assay [19]. Conditions: at 1 µM.
Assay [20] concerns the target Casein kinase I isoform gamma-2 (Homo sapiens) (UniProt P78368). As to conditions: at 0.1 µM.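 Also: values are mean inhibition figures reported as part of the GSK PKIS dataset.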

Serine/threonine-protein kinase pim-2 (Homo sapiens), sequence (Q9P1W9 whole entry, looked up): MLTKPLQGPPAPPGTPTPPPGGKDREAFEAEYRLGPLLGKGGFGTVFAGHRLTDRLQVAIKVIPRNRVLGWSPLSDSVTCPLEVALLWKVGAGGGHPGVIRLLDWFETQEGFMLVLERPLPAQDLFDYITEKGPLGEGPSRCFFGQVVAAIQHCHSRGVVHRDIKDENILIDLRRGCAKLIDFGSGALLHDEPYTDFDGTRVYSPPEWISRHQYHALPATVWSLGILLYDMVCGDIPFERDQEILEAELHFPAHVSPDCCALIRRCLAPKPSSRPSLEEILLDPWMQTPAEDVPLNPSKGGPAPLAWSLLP
Casein kinase I isoform gamma-2 (Homo sapiens), sequence (P78368 whole entry, looked up, canonical isoform): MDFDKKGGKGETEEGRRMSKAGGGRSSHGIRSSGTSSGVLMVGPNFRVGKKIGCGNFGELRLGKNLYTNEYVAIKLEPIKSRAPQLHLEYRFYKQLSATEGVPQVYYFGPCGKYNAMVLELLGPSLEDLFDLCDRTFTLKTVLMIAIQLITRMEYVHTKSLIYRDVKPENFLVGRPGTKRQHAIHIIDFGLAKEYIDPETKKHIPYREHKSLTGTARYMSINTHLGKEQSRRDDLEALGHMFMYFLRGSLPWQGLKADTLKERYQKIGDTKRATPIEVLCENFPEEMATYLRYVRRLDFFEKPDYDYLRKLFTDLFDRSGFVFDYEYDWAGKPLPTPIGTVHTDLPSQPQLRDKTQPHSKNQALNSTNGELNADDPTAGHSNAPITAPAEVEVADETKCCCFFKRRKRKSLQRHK
Serine/threonine-protein kinase SIK2 (Homo sapiens), sequence (Q9H0K1 whole entry, looked up): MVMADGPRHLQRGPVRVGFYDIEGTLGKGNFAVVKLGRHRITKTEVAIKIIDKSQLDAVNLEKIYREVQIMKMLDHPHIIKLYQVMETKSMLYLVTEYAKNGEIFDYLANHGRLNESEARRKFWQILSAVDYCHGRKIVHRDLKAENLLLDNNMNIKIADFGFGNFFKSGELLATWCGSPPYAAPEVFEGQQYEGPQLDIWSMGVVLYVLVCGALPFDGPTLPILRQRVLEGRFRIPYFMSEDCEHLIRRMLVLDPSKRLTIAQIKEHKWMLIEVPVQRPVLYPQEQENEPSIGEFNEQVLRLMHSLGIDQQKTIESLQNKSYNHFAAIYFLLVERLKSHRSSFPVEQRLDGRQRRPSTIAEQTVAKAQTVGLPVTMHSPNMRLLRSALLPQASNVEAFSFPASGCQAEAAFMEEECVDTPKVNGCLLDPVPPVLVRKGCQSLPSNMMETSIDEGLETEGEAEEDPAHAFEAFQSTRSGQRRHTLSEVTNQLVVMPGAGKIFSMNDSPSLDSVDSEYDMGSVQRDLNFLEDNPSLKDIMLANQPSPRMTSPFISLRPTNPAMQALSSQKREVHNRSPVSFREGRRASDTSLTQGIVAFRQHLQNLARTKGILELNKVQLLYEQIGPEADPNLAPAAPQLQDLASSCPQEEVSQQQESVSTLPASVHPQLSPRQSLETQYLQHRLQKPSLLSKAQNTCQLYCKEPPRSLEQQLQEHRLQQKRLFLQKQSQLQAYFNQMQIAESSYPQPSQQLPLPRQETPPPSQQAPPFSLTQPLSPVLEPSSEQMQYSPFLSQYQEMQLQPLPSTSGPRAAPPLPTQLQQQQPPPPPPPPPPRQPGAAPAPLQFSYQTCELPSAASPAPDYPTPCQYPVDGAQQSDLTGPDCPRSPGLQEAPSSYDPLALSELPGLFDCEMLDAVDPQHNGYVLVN

The inhibition is the drop in the measured response relative to a control, in per cent. In the case of `CNC(=O)c1cncc(/C=C/c2c(C)cccc2C)c1`, the inhibition in assay [1] was -3.47%; in assay [2], 1.2%; in assay [3], 2.65%; in assay [4] it was -0.02%; in assay [5] it was -0.41%; in [6] it was 26.2%. The inhibition in assay [7] amounted to 76%; in assay [8], 7.18%; in assay [9], 27.6%; in [10], 0.21%; in [11] it was 0.94%; in assay [12] it was 0.04%. Besides, the inhibition in assay [13] is -1.47%; in assay [14], -0.04%; in assay [15], -1.42%; in assay [16], 4.35%; in assay [17], 2.33%; in [18] it was -2.91%. Also, the inhibition is -2.08% in assay [19] and -2.38% in assay [20].
Regarding `COc1ccc(C2=C(N3CCc4ccccc43)C(=O)NC2=O)cc1`, the inhibition in [1] was 0.67%; in assay [2], -0.2%; in assay [3], 0.86%; in assay [4] it was 1.93%; in [5] it was 2.12%; in assay [6] it was 8.63%. For the same compound, the inhibition in assay [7] was determined as 8.47%; in assay [8], 6.36%; in assay [9], 11.3%; in assay [10] it was 0.88%; in assay [11], 7.18%; in [12], 4.87%. The inhibition is 6.13% in assay [13]; 3.64% in [14]; 3.35% in [15]; 3.74% in assay [16]; 8.77% in [17]; 3.77% in assay [18]. The inhibition in [19] worked out at 4.09%; in assay [20], 3.12%.
In the case of `CN(C)c1ccc2c(c1)/C(=C/Nc1ccc(S(N)(=O)=O)cc1)C(=O)N2`, the inhibition turned out to be 1.18% in assay [1]; 0.39% in assay [2]; 0.56% in assay [3]; 0.23% in assay [4]; 0.46% in assay [5]; 3.94% in [6]. Moreover, the inhibition in assay [7] came to 14.7%; in assay [8], 5.24%; in assay [9] it was 18.2%; in assay [10], 6.65%; in assay [11], 49.7%; in [12], 2.84%. For the same compound, the inhibition in assay [13] was 9.92%; in [14], 0.44%; in assay [15], 1.25%; in assay [16], 1.06%; in assay [17], 2.88%; in assay [18] it was 1.12%. Further, the inhibition in assay [19] is 1.57%; in [20], 1.13%.
Consider `COc1cccc(-n2cnc3c(N/N=C/c4ccncc4)ncnc32)c1`, for which the inhibition in assay [1] was -3.43%; in assay [2], 3.67%; in [3], 6.5%; in assay [4] it was 0.59%; in [5], 2.56%; in [6] it was 1.88%. Also, the inhibition in [7] turned out to be 12%; in assay [8], 9.07%; in [9] it was 34.1%; in [10] it was 0.99%; in [11] it was 2.56%; in assay [12] it was 0.41%. Further, the inhibition in assay [13] was 5.32%; in [14], 0.37%; in assay [15] it was 4.98%; in assay [16], 0.17%; in assay [17], 0.8%; in [18], -3.8%. The inhibition in assay [19] is -4.26%; in assay [20], -3.36%.
For `NC(=O)c1cc(-c2ccc(F)cc2)cc(-c2ccncc2)c1N`, the inhibition is -1.22% in assay [1]; -0.69% in assay [2]; -5.17% in assay [3]; 1.11% in [4]; 2.54% in assay [5]; 4.79% in [6]. The inhibition in assay [7] turned out to be 9.72%; in assay [8], 7.37%; in assay [9], 8.31%; in assay [10], 3.66%; in assay [11], 2.04%; in assay [12], 3.98%. For the same compound, the inhibition in assay [13] worked out at 5.61%; in assay [14] it was 2.71%; in assay [15], 4.29%; in assay [16] it was 6.79%; in [17], 2.14%; in [18], 4.19%. In addition, the inhibition in [19] was 4.95%; in [20], 3.82%.
Turning to `O=C(Nc1n[nH]c2nc(-c3ccco3)ccc12)C1CC1`, the inhibition was -0.06% in [1]; 0.6% in [2]; -0.35% in assay [3]; -0.19% in [4]; -1.25% in assay [5]; 4.89% in assay [6]. The inhibition was found to be 3.71% in assay [7]; 0.98% in [8]; 3.32% in assay [9]; 1.19% in [10]; 2.8% in [11]; 1.99% in [12]. The inhibition is -0.53% in [13]; 0.63% in assay [14]; -1.49% in assay [15]; 0.06% in assay [16]; 3.38% in [17]; 0.09% in assay [18]. Also, the inhibition was 1.22% in assay [19] and -0.26% in assay [20].
